# PubChem BioAssay (NCI)
# This is part of a sample that, as a whole, favours compounds with a hit. Of some 79,000 tested, about 15% had one in any assay. A number with no mark means an inactive call. Calls of active or inactive are those of the source. Rule as the data show it: active = growth inhibition above about 70%; inactive = the rest.
# Tests used:
# [1] = NCI Yeast Anticancer Drug Screen. Data for the rad52 strain (AID 147);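 also: 0% = growth of vehicle-treated control cultures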; settings: S. cerevisiae rad52 mutant growth inhibition, active compounds read high
# In short: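 Yeast strain carrying a DNA damage repair alteration was exposed to test compounds. Growth inhibition was measured relative to vehicle-treated controls.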
# [2] = NCI Yeast Anticancer Drug Screen. Data for the wt1 strain (AID 149);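 also: 0% = growth of vehicle-treated wt1 cultures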; settings: S. cerevisiae wt1 strain (SPY 50644) growth inhibition, active compounds read high
# In short: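 Growth inhibition read against vehicle controls after compound exposure of the wt1 yeast strain.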
# [3] = NCI Yeast Anticancer Drug Screen. Data for the mgt1 strain (AID 153); settings: S. cerevisiae mgt1 mutant growth inhibition, active compounds read high
# In short: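 Yeast mgt1 strain (DNA repair/cell-cycle alteration panel) exposed to compounds; growth inhibition measured relative to vehicle-treated controls.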
# [4] = NCI Yeast Anticancer Drug Screen. Data for the rad50 strain (AID 155);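 also: 0% = growth of vehicle-only cultures of the same strain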; settings: S. cerevisiae rad50 strain growth inhibition, active compounds read high
# In short: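 Readout: growth inhibition relative to vehicle-treated cultures. Compound exposure was carried out in a genetically defined yeast strain deficient in DNA damage repair.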
# [5] = NCI Yeast Anticancer Drug Screen. Data for the mec2-1 strain (AID 157); settings: S. cerevisiae mec2-1 strain, active compounds read high
# In short: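 mec2-1 yeast strain, carrying an alteration in DNA damage repair or cell cycle control, was exposed to compounds; growth inhibition was measured relative to vehicle-treated controls.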
# [6] = NCI Yeast Anticancer Drug Screen. Data for the rad14 strain (AID 159);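 also: 0% = growth of vehicle-treated control cultures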; settings: S. cerevisiae rad14 strain growth inhibition, active compounds read high
# In short: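 Growth inhibition vs vehicle controls; genetically altered yeast strain (DNA damage repair defect) treated with test compounds.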
# [7] = NCI Yeast Anticancer Drug Screen. Data for the sgs1 mgt1 strain (AID 161);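 also: 0% = growth of cultures given vehicle only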; settings: S. cerevisiae sgs1 mgt1 strain, active compounds read high
# In short: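 Yeast cells carrying a defined DNA-repair defect were exposed to test compounds. Growth inhibition was measured relative to vehicle-treated controls.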
# [8] = NCI Yeast Anticancer Drug Screen. Data for the CLN2oe strain (AID 163);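 also: 0% = growth of vehicle-only control cultures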; settings: S. cerevisiae CLN2oe strain, active compounds read high
# In short: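 Yeast cells carrying a defined cell-cycle control alteration were exposed to test compounds. Growth inhibition was scored against vehicle-treated control cultures.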
# [9] = NCI Yeast Anticancer Drug Screen. Data for the cln2 rad14 strain (AID 165);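 also: 0% = growth equal to vehicle treated cultures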; settings: S. cerevisiae cln2 rad14 strain, active compounds read high
# In short: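 Yeast carrying cln2 and rad14 alterations (cell cycle control and DNA damage repair) were exposed to compounds. Growth inhibition was measured against vehicle-treated controls.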
# [10] = NCI Yeast Anticancer Drug Screen. Data for the bub3 strain (AID 167); settings: S. cerevisiae bub3 mutant strain, active compounds read high
# In short: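 Readout: yeast growth inhibition, expressed relative to vehicle-only wells. The test organism is a mutant strain from a panel with lesions in DNA repair or checkpoint genes.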
# [11] = NCI Yeast Anticancer Drug Screen. Data for the wt2 strain (AID 169);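 also: 0% = growth of vehicle-treated yeast cultures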; settings: S. cerevisiae wt2 strain growth inhibition, active compounds read high
# In short: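 Yeast cells were exposed to test compounds, and growth inhibition was measured relative to vehicle-treated controls.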
# [12] = NCI Yeast Anticancer Drug Screen. Data for the mlh1 strain (AID 171);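 also: 0% = growth of vehicle-treated control cultures of the same strain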; settings: S. cerevisiae mlh1 strain growth inhibition, active compounds read high
# In short: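 Yeast carrying a defined genetic alteration in DNA damage repair or cell cycle control were exposed to test compounds. Growth inhibition was measured relative to vehicle-treated controls.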
# [13] = NCI Yeast Anticancer Drug Screen. Data for the sgs1 strain (AID 173);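 also: 0% = growth of vehicle-only control cultures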; settings: S. cerevisiae sgs1 mutant, active compounds read high
# In short: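 Yeast mutant strains carrying defined defects in DNA damage repair or cell cycle control were exposed to test compounds. Growth inhibition was scored against vehicle-treated controls.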
# [14] = NCI Yeast Anticancer Drug Screen. Data for the mlh1 rad18 strain (AID 175); settings: S. cerevisiae mlh1 rad18 strain growth inhibition, active compounds read high
# In short: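 Growth inhibition of the yeast strain was measured after compound exposure and expressed relative to vehicle-treated controls. The strain carries defined defects in DNA damage repair.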
# [15] = NCI Yeast Anticancer Drug Screen. Data for the rad18 strain (AID 177); settings: S. cerevisiae rad18 mutant growth inhibition, active compounds read high
# In short: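 Yeast carrying a defined DNA damage repair alteration were exposed to compounds. Growth inhibition was expressed relative to vehicle-treated controls.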
# [16] = at 5.0 µM (retest, dose inferred, filed as 0.5)
# [17] = at 50.0 µM (retest, dose inferred, filed as 5.0)
compound,measurement,setting,value
COc1ccc(C2C3=C(COC3=O)OC(C)(C)Oc3cc4c(cc32)OCO4)cc1OC (stereo not drawn),growth inhibition,[1]; at 1.2 µM,17%
same,growth inhibition,[1]; at 3.7 µM,19%
same,growth inhibition,[1]; at 11.0 µM,11%
same,growth inhibition,[1]; at 33.0 µM,47%
same,growth inhibition,[1]; at 100.0 µM,93% (active)
same,growth inhibition,[2]; at 1.2 µM,9%
same,growth inhibition,[2]; at 3.7 µM,10%
same,growth inhibition,[2]; at 11.0 µM,13%
same,growth inhibition,[2]; at 33.0 µM,23%
same,growth inhibition,[2]; at 100.0 µM,94% (active)
same,growth inhibition,[3]; at 1.2 µM,27%
same,growth inhibition,[3]; at 3.7 µM,26%
same,growth inhibition,[3]; at 11.0 µM,31%
same,growth inhibition,[3]; at 33.0 µM,54%
same,growth inhibition,[3]; at 100.0 µM,94% (active)
same,growth inhibition,[4]; at 1.2 µM,15%
same,growth inhibition,[4]; at 3.7 µM,26%
same,growth inhibition,[4]; [16],0%
same,growth inhibition,[4]; at 11.0 µM,33%
same,growth inhibition,[4]; at 33.0 µM,57%
same,growth inhibition,[4]; [17],91% (active)
same,growth inhibition,[4]; at 50.0 µM,97% (active)
same,growth inhibition,[4]; at 100.0 µM,90% (active)
same,growth inhibition,[5]; at 1.2 µM,25%
same,growth inhibition,[5]; at 3.7 µM,29%
same,growth inhibition,[5]; [16],9%
same,growth inhibition,[5]; at 11.0 µM,33%
same,growth inhibition,[5]; at 33.0 µM,58%
same,growth inhibition,[5]; [17],65%
same,growth inhibition,[5]; at 50.0 µM,96.1% (active)
same,growth inhibition,[5]; at 100.0 µM,95% (active)
same,growth inhibition,[6]; at 1.2 µM,11%
same,growth inhibition,[6]; at 3.7 µM,5%
same,growth inhibition,[6]; at 11.0 µM,5%
same,growth inhibition,[6]; at 33.0 µM,30%
same,growth inhibition,[6]; at 100.0 µM,91% (active)
same,growth inhibition,[7]; [16],-9%
same,growth inhibition,[7]; [17],50%
same,growth inhibition,[7]; at 50.0 µM,96.7% (active)
same,growth inhibition,[8]; at 1.2 µM,11%
same,growth inhibition,[8]; at 3.7 µM,17%
same,growth inhibition,[8]; at 11.0 µM,10%
same,growth inhibition,[8]; at 33.0 µM,18%
same,growth inhibition,[8]; at 100.0 µM,90% (active)
same,growth inhibition,[9]; [16],-1%
same,growth inhibition,[9]; [17],57%
same,growth inhibition,[9]; at 50.0 µM,91.6% (active)
same,growth inhibition,[10]; at 1.2 µM,-47%
same,growth inhibition,[10]; at 3.7 µM,-56%
same,growth inhibition,[10]; [16],-9%
same,growth inhibition,[10]; at 11.0 µM,-33%
same,growth inhibition,[10]; at 33.0 µM,24%
same,growth inhibition,[10]; [17],86% (active)
same,growth inhibition,[10]; at 50.0 µM,96.3% (active)
same,growth inhibition,[10]; at 100.0 µM,88% (active)
same,growth inhibition,[11]; at 1.2 µM,5%
same,growth inhibition,[11]; at 3.7 µM,2%
same,growth inhibition,[11]; at 11.0 µM,8%
same,growth inhibition,[11]; at 33.0 µM,26%
same,growth inhibition,[11]; at 100.0 µM,90% (active)
same,growth inhibition,[12]; at 1.2 µM,-11%
same,growth inhibition,[12]; at 3.7 µM,0%
same,growth inhibition,[12]; at 11.0 µM,6%
same,growth inhibition,[12]; at 33.0 µM,57%
same,growth inhibition,[12]; at 100.0 µM,94% (active)
same,growth inhibition,[13]; at 1.2 µM,37%
same,growth inhibition,[13]; at 3.7 µM,23%
same,growth inhibition,[13]; at 11.0 µM,27%
same,growth inhibition,[13]; at 33.0 µM,61%
same,growth inhibition,[13]; at 100.0 µM,94% (active)
same,growth inhibition,[14]; [16],-1%
same,growth inhibition,[14]; [17],96% (active)
same,growth inhibition,[14]; at 50.0 µM,97.5% (active)
same,growth inhibition,[15]; at 1.2 µM,-4%
same,growth inhibition,[15]; at 3.7 µM,5%
same,growth inhibition,[15]; at 11.0 µM,7%
same,growth inhibition,[15]; at 33.0 µM,41%
same,growth inhibition,[15]; at 100.0 µM,94% (active)
